Laboratory results as given in PubChem BioAssay AID686979 (National Center for Advancing Translational Sciences (NCATS), 2013).
Screen size: about 420,000 compounds; about 50,000 (12%) were called active. Inconclusive results (about 26%) are left out. The list comes from a sample in which actives are over-represented; it also holds similar structures and randomly drawn compounds. Values without a mark were called inactive. Calls come from the whole dose curve; as a rule, active = well fitted inhibition curve with a large enough effect; inconclusive = small, poorly fitted or top-dose-only effect; inactive = flat fitted curve, though single readings scatter.

Test: qHTS for Inhibitors of human tyrosyl-DNA phosphodiesterase 1 (TDP1): qHTS in cells in presence of CPT; note: nearly all actives have a fitted effect of over 55% in size
Conditions: chicken DT40 Tdp1-/-;hTDP1 cells + 20 nM CPT, ATP luminescence, 48 h; series mostly up to 46.2 µM; activity change, negative = growth inhibition: at the top concentration
Method in brief: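 Cell growth measured by CellTiter-Glo luminescence after a minimum 48 h, 37 C compound exposure with 20 nM CPT in Tdp1-knockout DT40 cells stably expressing hTDP1, seeded 400/well; qHTS titration format.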
% is set by controls: 0 for no effect and ±100 for the full control effect; potency is the fitted concentration of half-maximal effect.

Row | SMILES | activity change, negative = growth inhibition [%] | Potency
1 | O=S(=O)(Nc1cc(Cl)ccc1N1CCOCC1)c1ccccc1Cl | -20.2 | –
2 | c1ccc(CCn2nnnc2CN2CCN(C3CCCC3)CC2)cc1 | -0.628 | –
3 | O=C(Nc1ccc(OCC(=O)N2CCOCC2)cc1)c1cc(F)c(F)cc1Cl | -7.2 | –
4 | Cc1cc(-c2n[nH]c(=S)n2-c2ccc(C)c(C)c2)no1 | -11.6 | –
5 | CC(=NNC(N)=O)C1CC2CCC1CC2 (centres undefined) | 1.34 | –
6 | CN1CCN(S(=O)(=O)c2cccc(C(=O)Nc3sccc3C#N)c2)CC1 | -11.2 | –
7 | COc1ccc(Nc2cc(=O)n(-c3ccccc3)c3c2c(=O)n(C)c(=O)n3C)cc1 | 16 | –
8 | OCC1(Cc2ccccc2C(F)(F)F)CCN(Cc2cccc3cnccc23)CC1 | -4.82 | –
9 | O=C(NCc1cccs1)c1ccc(CS(=O)Cc2ccccc2Cl)o1 (centres undefined) | -4.56 | –
10 | COC(=O)c1ccc(/C=N/OCC(=O)Nc2cc(F)ccc2F)cc1 | 11.8 | –
11 | COC(=O)[C@@]1(Cc2ccc(OC)cc2)[C@H]2c3cc(C(=O)N4CCCC4)n(Cc4ccc(OC(F)(F)F)cc4)c3C[C@H]2CN1C(=O)c1ccccc1 | – | 16.4 µM (active)
12 | CC(C)=CCN1CCN(CCCc2ccccc2)CC1CCO (centres undefined) | -2.58 | –
13 | O=C(CN1C(=O)NC2(CCCCCCC2)C1=O)NCc1ccc(F)cc1 | – | 16.4 µM (active)
14 | Cc1ccc(C(=O)Nc2nnc(-c3ccncc3)s2)o1 | -12.2 | –
15 | CCOc1ccc(CN2CCN(Cc3c[nH]c4ccccc34)CC2)cc1 | – | 3.66 µM (active)
16 | CCC(C(=O)N1CCN(S(=O)(=O)c2sc(C(=O)O)c(C)c2C(=O)O)CC1)c1ccccc1 (centres undefined) | -4.51 | –
17 | O=C1Cc2cc(S(=O)(=O)Nc3ccc(OC(F)(F)F)cc3)cc3c2N1CCC3 | – | 9.2 µM (active)
18 | Cc1cc(C(=O)CCl)c(C)n1CC1COc2ccccc2O1 (centres undefined) | – | 2.06 µM (active)
19 | Cc1nc2ccc(C(=O)N/N=C/c3ccc(O)cc3)cc2[nH]1 | 4.58 | –
20 | Cc1cccc(C(=O)c2cccc(C)c2)c1 | -27.9 | –
21 | O=C(CN1C(=O)NC2(CCCCC2)C1=O)NCCc1c[nH]c2ccccc12 | -15.2 | –
22 | CC1CC(C)(C)CC2(C1)NC(=O)N(CC(=O)Nc1nccs1)C2=O (centres undefined) | 1.24 | –
23 | O=C1NC(Nc2nc3ccccc3s2)(C(F)(F)F)C(=O)N1C1CCCCC1 (centres undefined) | – | 25.9 µM (active)
24 | CCOC(=O)c1c(NC(=O)/C=C/c2ccco2)sc(C)c1C | -41.2 | –
25 | COCCn1c(=S)[nH]c2cc(C(=O)NCCc3ccc(OC)c(OC)c3)ccc2c1=O | -21.7 | –
26 | S=C(NCCc1ccccc1)N1CCCCC1 | -3.98 | –
27 | COCC(=O)N(C)C[C@H]1Oc2cc(Br)ccc2S(=O)(=O)N([C@H](C)CO)C[C@H]1C | -9.87 | –

Row | SMILES | activity change, negative = growth inhibition [%] | Potency
28 | COc1ccc2c(C)cc3nnnn3c2c1 | 1.49 | –
29 | Cn1cc(CN2CCC(C(O)CCc3ccccc3)CC2)c(-c2ccccc2F)n1 (centres undefined) | 10.5 | –
30 | COc1cc2ccccc2cc1C(=O)Nc1ccc(NC(=O)c2cccs2)cc1 | – | 20.6 µM (active)
31 | CC(C)(C)OC(=O)NNc1c2ccccc2nc2ccccc12 | – | 16.4 µM (active)
32 | CC(Oc1cccc(NC(=O)c2cccs2)c1)C(=O)c1ccccc1 (centres undefined) | -1.98 | –
33 | CC1CCCN(C(C(=O)Nc2ccc(C(C)C)cc2)c2ccc3c(c2)OCO3)C1 (centres undefined) | – | 18.4 µM (active)
34 | CCCCCNC(=O)c1cccnc1SCC(=O)Nc1ccccc1OC | -16.8 | –
35 | CCC(C)CN1CCC(CO)(Cc2ccccc2Cl)CC1 (centres undefined) | -27.3 | –
36 | CC(C)(C)C(=O)OCc1nc(-c2ccc(O)c(O)c2)cs1 | – | 6.51 µM (active)
37 | CN(CC(=O)NCCc1ccc(S(N)(=O)=O)cc1)CC(=O)Nc1ccc(F)c(F)c1F | -2.55 | –
38 | CCOC(=O)c1ccccc1NC(=O)CCc1c(C)nc2c(c1C)c(=O)n(C)c(=O)n2C | 11.4 | –
39 | CC(C)(C)NC(=O)C(=O)NCc1ccncc1 | 36.2 | –
40 | CCn1c2ccccc2c2nnc(N3CCN(c4cc(C)ccc4C)CC3)nc21 | -9.5 | –
41 | Cn1c(=O)c2c(nc(SCCNS(=O)(=O)c3ccccc3)n2C)n(C)c1=O | -26.8 | –
42 | Cc1ccnc(NS(=O)(=O)c2ccc(NC(=O)c3oc4ccc(F)cc4c3C)cc2)n1 | -8.42 | –
43 | Cc1ccc(Nc2cc(=O)n(C3CCCCC3)c(=O)[nH]2)cc1C | -15.9 | –
44 | CCOc1ccc(-c2n[nH]c3c2C(c2ccccc2OC)N(c2ccc(Br)cc2)C3=O)cc1 (centres undefined) | – | 16.4 µM (active)
45 | Cc1c(NC(=O)C(C)OC(=O)c2cc3c4ccccc4n(C)c3s2)c(=O)n(-c2ccccc2)n1C (centres undefined) | -24.5 | –
46 | O=C(CSc1nccc(=O)[nH]1)Nc1ccc(N2CCOCC2)c(Cl)c1 | -2.28 | –
47 | CCOC(=O)c1cc2c(=O)n3ccccc3nc2n(CC2CCCO2)c1=NC(=O)c1ccccc1Br (centres undefined) | 4.33 | –
48 | CNc1nc(=O)n(C2CCCO2)cc1C (centres undefined) | -11.7 | –
49 | CCOc1ccc(NC(=O)CN(C)C(=O)Cc2sc(C)nc2-c2ccc(F)cc2)cc1OCC | -19 | –
50 | COc1ccc(-c2cc(NC(C)=O)c3ncc(-c4cc(OC)c(OC)c(OC)c4)n3c2)cn1 | – | 2.59 µM (active)
51 | O=C(Nc1cc(C(F)(F)F)ccc1Cl)c1cc2nc(-c3ccc4c(c3)OCO4)cc(C(F)(F)F)n2n1 | 0.0565 | –
52 | CCC(C)(C)C1CCC(=NNC(=O)c2ccc(Br)o2)CC1 (centres undefined) | -18.5 | –
53 | COc1ccccc1CNc1cc(-c2ccccc2CN(C)C)ncn1 | -24.3 | –
54 | CN1CCN(c2ccc(CNS(=O)(=O)c3cccc(F)c3)cc2)CC1 | -2.6 | –
